In PubChem BioAssay (NCATS) one finds Potency data, which are given here for 15 molecules.

SMILES strings stand for the structures. Results filed as inconclusive are left out. The source made the active and inactive calls. The call rests on the fitted dose curve; in most records, active means well fitted inhibition curve with a large enough effect; inconclusive means small, poorly fitted or top-dose-only effect; inactive means flat fitted curve, though single readings scatter.

Assay in all cases: qHTS profiling for inhibitors of Plasmodium falciparum proliferation (AID 504749); further: nearly all actives have a fitted effect of over 60% in size
Conditions in all cases: P. falciparum in erythrocytes, SYBR Green DNA, 72 h; series mostly up to 28.7 µM
In general terms: qHTS replaces the single test concentration by a dilution series.

The test system of one experiment is CP269. The gist of the method: (§1)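 In a 72 h erythrocytic culture (37 C, humidified, 5% CO2) at 2.5% hematocrit and 0.3% starting parasitemia, compounds were tested; SYBR Green I in detergent lysis buffer stained parasite DNA overnight.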
The next experiment relates to CP286. A digest of the protocol:
as §1

The next experiment has as its system CP291. A digest of the protocol: as §1
Another experiment deals with CP297. The gist of the method: as §1
In another experiment the test system is CP305. A digest of the protocol: as §1
The next experiment relates to CP315. A digest of the protocol: as §1
For the next experiment, the system named is CP325. A digest of the protocol: as §1
For another experiment, the system named is CP329. A digest of the protocol:
as §1

In another experiment the test system is CP335. The gist of the method:
as §1

A further experiment concerns DFO2036. A digest of the protocol:
as §1

The test system of another experiment is DIV14. The gist of the method: as §1
The subject of the next experiment is DIV17. The gist of the method:
as §1

A further experiment relates to DIV30. The gist of the method:
as §1

The test system of a further experiment is Dd2. A digest of the protocol: as §1
In the next experiment the test system is ECU. The gist of the method: as §1
Another experiment has as its system FAB9. The gist of the method:
as §1

A further experiment concerns GB4. A digest of the protocol:
as §1

Another experiment relates to HB3. A digest of the protocol:
as §1

For a further experiment, the system named is ICS. A digest of the protocol: as §1
Another experiment concerns JCK. The gist of the method:
as §1
Potency means the concentration at half of the fitted maximal effect.

In the case of `CCCCCCCCCCCCCCCCCC(=O)O`, the Potency entry with CP269, in the experiment on CP286, in the experiment with CP291, with CP297, in the experiment with CP305 and in the experiment with CP315 was “inactive” each time. Also, the Potency entry in the experiment with CP325, in the experiment with CP329, in the experiment on CP335, with DFO2036, with DIV14 and with DIV17 was “inactive” in each case. The Potency entry in the experiment on DIV30, in the experiment on Dd2, with ECU, in the experiment with FAB9, with GB4 and with HB3 was “inactive” in each case. Also, the Potency entry with ICS and with JCK was “inactive” throughout.

In the case of `CCC1C(=O)OCC1Cc1cncn1C` (stereo unspecified), the Potency entry with CP269, in the experiment on CP286, in the experiment with CP291, in the experiment on CP297, with CP305 and with CP315 was “inactive” throughout. For the same molecule, the Potency entry in the experiment on CP325, with CP329, with CP335, in the experiment on DFO2036, in the experiment on DIV14 and in the experiment with DIV17 was “inactive” in each case. Further, the Potency result with DIV30, with Dd2, with ECU, with FAB9, in the experiment with GB4 and in the experiment with HB3 was “inactive” throughout. For the same molecule, the Potency entry in the experiment on ICS and in the experiment on JCK was “inactive” throughout.

`CC1(C)S[C@@H]2[C@H](NC(=O)[C@H](NC(=O)N3CCN(S(C)(=O)=O)C3=O)c3ccccc3)C(=O)N2[C@H]1C(=O)O`: the Potency result in the experiment with CP269, with CP286, in the experiment on CP291, with CP297, with CP305 and with CP315 was “inactive” throughout. Moreover, the Potency result in the experiment on CP325, in the experiment on CP329, in the experiment on CP335, with DFO2036, with DIV14 and in the experiment on DIV17 was “inactive” each time. For the same molecule, the Potency entry in the experiment with DIV30, with Dd2, with ECU, with FAB9, in the experiment with GB4 and with HB3 was “inactive” throughout. Besides, the Potency result in the experiment with ICS and in the experiment on JCK was “inactive” each time.

With `C=CCN1C(=O)C(CC(C)C)NC1=S` (stereo unspecified), the Potency entry in the experiment with CP269, in the experiment with CP286, with CP291, in the experiment on CP297, in the experiment on CP305 and in the experiment with CP315 was “inactive” throughout. In addition, the Potency result with CP325, in the experiment with CP329, in the experiment with CP335, in the experiment with DFO2036, with DIV14 and with DIV17 was “inactive” throughout. The Potency entry in the experiment with DIV30, in the experiment with Dd2, in the experiment on ECU, in the experiment on FAB9, in the experiment on GB4 and in the experiment with HB3 was “inactive” each time. The Potency result in the experiment on ICS and in the experiment with JCK was “inactive” each time.

As to `C#C[C@]1(O)CC[C@H]2[C@@H]3CCc4cc(O)ccc4[C@H]3CC[C@@]21C`, the Potency result in the experiment with CP269, with CP286, in the experiment on CP291, in the experiment on CP297, in the experiment on CP305 and in the experiment on CP315 was “inactive” each time. The Potency result with CP325, in the experiment on CP329, in the experiment on CP335, in the experiment on DFO2036, with DIV14 and with DIV17 was “inactive” in each case. The Potency result with DIV30, with Dd2, in the experiment on ECU, in the experiment on FAB9, in the experiment with GB4 and with HB3 was “inactive” throughout. Moreover, the Potency entry with ICS and in the experiment on JCK was “inactive” throughout.

Regarding `O=C(O)[C@H](CC(=O)N1C[C@H]2CCCC[C@H]2C1)Cc1ccccc1`, the Potency entry with CP269, in the experiment on CP286, in the experiment on CP291, with CP297, in the experiment on CP305 and with CP315 was “inactive” in each case. The Potency entry in the experiment on CP325, in the experiment with CP329, in the experiment on CP335, with DFO2036, in the experiment on DIV14 and in the experiment with DIV17 was “inactive” throughout. The Potency entry with DIV30, in the experiment with Dd2, with ECU, in the experiment on FAB9, in the experiment on GB4 and in the experiment with HB3 was “inactive” throughout. Moreover, the Potency entry in the experiment with ICS and with JCK was “inactive” throughout.

In the case of `Nc1ccc(O)c(C(=O)O)c1`, the Potency result in the experiment on CP269, with CP286, with CP291, with CP297, with CP305 and with CP315 was “inactive” in each case. For the same molecule, the Potency entry in the experiment with CP325, in the experiment on CP329, in the experiment on CP335, with DFO2036, in the experiment on DIV14 and with DIV17 was “inactive” throughout. The Potency entry in the experiment on DIV30, in the experiment with Dd2, in the experiment on ECU, in the experiment on FAB9, with GB4 and with HB3 was “inactive” throughout. Further, the Potency result in the experiment on ICS and with JCK was “inactive” each time.

In the case of `O=C(/C=C/c1ccccc1)NCCO`, the Potency entry with CP269, in the experiment with CP286, in the experiment on CP291, in the experiment on CP297, with CP305 and with CP315 was “inactive” in each case. Besides, the Potency entry in the experiment with CP325, in the experiment with CP329, in the experiment with CP335, in the experiment on DFO2036, in the experiment on DIV14 and with DIV17 was “inactive” throughout. The Potency result with DIV30, with Dd2, with ECU, in the experiment on FAB9, in the experiment on GB4 and in the experiment on HB3 was “inactive” throughout. For the same molecule, the Potency result in the experiment on ICS and in the experiment on JCK was “inactive” throughout.

Take `O=C(O)c1ccccc1Nc1cccc(C(F)(F)F)c1`: the Potency entry in the experiment on CP269, in the experiment on CP286, in the experiment with CP291, in the experiment with CP297, in the experiment with CP305 and in the experiment with CP315 was “inactive” each time. For the same molecule, the Potency entry in the experiment on CP325, with CP329, in the experiment with CP335, in the experiment with DFO2036, in the experiment on DIV17 and with DIV30 was “inactive” in each case. Further, the Potency entry in the experiment with Dd2, in the experiment with ECU, in the experiment on FAB9, in the experiment with GB4, in the experiment with HB3 and in the experiment on ICS was “inactive” each time. In addition, the Potency result with JCK is “inactive”.

On to `COc1cc(/C=C/C(=O)N2CCN(CC(=O)N3CCCC3)CC2)cc(OC)c1OC`, for which the Potency entry in the experiment on CP269, with CP286, in the experiment with CP291, with CP297, with CP305 and with CP315 was “inactive” in each case. Moreover, the Potency entry in the experiment with CP325, in the experiment with CP329, with CP335, with DFO2036, with Dd2 and in the experiment on FAB9 was “inactive” throughout. Moreover, the Potency result with GB4, in the experiment on HB3 and in the experiment with JCK was “inactive” each time. Besides, the Potency in the experiment with ICS was 11.2 µM (active).

For the molecule `NC(=O)C(c1ccccc1)(c1ccccc1)[C@@H]1CCN(CCc2ccc3c(c2)CCO3)C1`, the Potency entry in the experiment with CP269, in the experiment with CP315, in the experiment on CP325, in the experiment with FAB9, with HB3 and with JCK was “inactive” in each case. For the same molecule, the Potency in the experiment with DIV14 is 7.57 µM (active); in the experiment with DIV17, 10.7 µM (active); in the experiment with Dd2, 5.01 µM (active); in the experiment with ICS it was 7.08 µM (active).

As for `Cc1nc2ccccc2n1Cc1ccc(Cl)cc1`, the Potency entry in the experiment with CP269, in the experiment with CP286, in the experiment on CP291, in the experiment with CP297, in the experiment on CP305 and in the experiment with CP315 was “inactive” in each case. In addition, the Potency entry in the experiment on DIV14, in the experiment on DIV17, with DIV30, in the experiment with Dd2, in the experiment on FAB9 and with JCK was “inactive” each time.

Consider `O=c1[nH]c2ccccc2n1CCCN1CCN(C(c2ccccc2)c2ccccc2)CC1`, for which the Potency result with CP315, in the experiment on FAB9, with HB3 and in the experiment on JCK was “inactive” in each case. The Potency in the experiment on DIV14 is 13.5 µM (active); in the experiment with DIV17 it was 13.5 µM (active); in the experiment with Dd2, 11.2 µM (active); with GB4, 13.5 µM (active); with ICS it was 7.94 µM (active).

For `CCOc1ccc2nc(S(N)(=O)=O)sc2c1`, the Potency result in the experiment with CP269, with CP286, with CP297, in the experiment with CP305, with CP315 and in the experiment on CP325 was “inactive” in each case. For the same molecule, the Potency result in the experiment with CP329, with CP335, with DFO2036, with DIV14, in the experiment on DIV17 and in the experiment on DIV30 was “inactive” throughout. For the same molecule, the Potency result in the experiment with Dd2, with ECU, in the experiment with FAB9, in the experiment on GB4, in the experiment with HB3 and with ICS was “inactive” each time. Besides, in the experiment on JCK, the Potency entry is “inactive”.

For `O=C(CCN1CCN(CCO)CC1)N1c2ccccc2Sc2ccc(C(F)(F)F)cc21`, the Potency with CP286 is 12.6 µM (active); with DIV14 it was 9.53 µM (active); in the experiment with DIV17 it was 9.53 µM (active); in the experiment on Dd2, 11.2 µM (active); with ICS, 11.2 µM (active). For the same molecule, the Potency entry in the experiment with CP297, in the experiment with CP305, with CP315, in the experiment with CP329, in the experiment with FAB9 and in the experiment with JCK was “inactive” each time.
